Measurements taken from the supplement of paper PMC10849652.
About 8,800 targets were measured; listed, in parts, are those with a hit and a random draw of the rest. About 0.5% of all pairs of compound and target were hits. Unmarked numbers belong to inactive results.

Tests used:
Experiment in all cases: log2 fold change, soluble protein after heating vs DMSO (PISA); higher = thermal stabilisation; K562 lysate, 10 uM; active = over 0.2 and 3.5 SD of the protein, either way, in both replicates (recomputed)
alvocidib = compound: CN1CC[C@H](c2c(O)cc(O)c3c(=O)cc(-c4ccccc4Cl)oc23)[C@H](O)C1 [alvocidib]
Method in brief: (§1)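 Pellets of K562 cells were dounce-homogenised in PBS pH 7.4 with 1 mM MgCl2, and the crude extract was held at 1 mg/mL protein for a 30 min treatment with 10 μM compound. Aliquots were heated for 3 min over 48°C-58°C and pooled before NP-40 was added to 0.5% at 4°C. The supernatant from 21,000xg for 90 min was quantified by TMTpro 16plex LC-MS/MS with channel sums equalised. Values are reported from duplicates as log-two fold change in thermal stability relative to solvent controls.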

Tubastatin A = compound: CN1CCc2c(c3ccccc3n2Cc2ccc(C(=O)NO)cc2)C1 [Tubastatin A]
Method in brief: as §1

[1] = compound: CNC(=O)C1=CC=CC=C1NC2=NC(=NC=C2Cl)NC3=C(C=C(C=C3)N4CCOCC4)OC
Method in brief: as §1

defactinib = compound: CNC(=O)c1ccc(Nc2ncc(C(F)(F)F)c(NCc3nccnc3N(C)S(C)(=O)=O)n2)cc1 [defactinib]
Method in brief: as §1

[2] = compound: CNc1nc(-c2ccc3c(N)n[nH]c3c2)cc(N2C[C@@H](C(=O)NC3CCCCC3)CC[C@H]2C)n1
Method in brief: as §1

encorafenib = compound: COC(=O)N[C@@H](C)CNc1nccc(-c2cn(C(C)C)nc2-c2cc(Cl)cc(NS(C)(=O)=O)c2F)n1 [encorafenib]
Method in brief: as §1

[3] = compound: COC(=O)[C@H](CCSC)NC(=O)C1=C(C=C(C=C1)NC[C@H](CS)N)C2=CC=CC=C2
Method in brief: as §1

alisertib = compound: COc1cc(Nc2ncc3c(n2)-c2ccc(Cl)cc2C(c2c(F)cccc2OC)=NC3)ccc1C(=O)O [alisertib]
Method in brief: as §1

[4] = compound: COc1cc2nc(-c3cc(F)ccc3O)nc(N[C@@H]3CNC[C@H]3C(C)(C)O)c2cc1OC
Method in brief: as §1

gefitinib = compound: COc1cc2ncnc(Nc3ccc(F)c(Cl)c3)c2cc1OCCCN1CCOCC1 [gefitinib]
Method in brief: as §1

lapatinib = compound: CS(=O)(=O)CCNCc1ccc(-c2ccc3ncnc(Nc4ccc(OCc5cccc(F)c5)c(Cl)c4)c3c2)o1 [lapatinib]
Method in brief: as §1

pictilisib = compound: CS(=O)(=O)N1CCN(Cc2cc3nc(-c4cccc5[nH]ncc45)nc(N4CCOCC4)c3s2)CC1 [pictilisib]
Method in brief: as §1

crizotinib = compound: C[C@@H](Oc1cc(-c2cnn(C3CCNCC3)c2)cnc1N)c1c(Cl)ccc(F)c1Cl [crizotinib]
Method in brief: as §1

[5] = compound: C[C@H](C1=CC=C(C=C1)C(=O)NC2=C3C=CNC3=NC=C2)N
Method in brief: as §1

duvelisib = compound: C[C@H](Nc1ncnc2nc[nH]c12)c1cc2cccc(Cl)c2c(=O)n1-c1ccccc1 [duvelisib]
Method in brief: as §1

gandotinib = compound: Cc1cc(Nc2cc(CN3CCOCC3)c3nc(C)c(Cc4ccc(Cl)cc4F)n3n2)n[nH]1 [gandotinib]
Method in brief: as §1

tozasertib = compound: Cc1cc(Nc2cc(N3CCN(C)CC3)nc(Sc3ccc(NC(=O)C4CC4)cc3)n2)n[nH]1 [tozasertib]
Method in brief: as §1

doramapimod = compound: Cc1ccc(-n2nc(C(C)(C)C)cc2NC(=O)Nc2ccc(OCCN3CCOCC3)c3ccccc23)cc1 [doramapimod]
Method in brief: as §1

bafetinib = compound: Cc1ccc(NC(=O)c2ccc(CN3CC[C@H](N(C)C)C3)c(C(F)(F)F)c2)cc1Nc1nccc(-c2cncnc2)n1 [bafetinib]
Method in brief: as §1

[6] = compound: Cc1cccc(CC(=O)N2CCc3c2ccc(-c2cn(C)c4ncnc(N)c24)c3F)n1
Method in brief: as §1

Chain of UniProt Q8NCA5 (Q8NCA5 whole entry, looked up): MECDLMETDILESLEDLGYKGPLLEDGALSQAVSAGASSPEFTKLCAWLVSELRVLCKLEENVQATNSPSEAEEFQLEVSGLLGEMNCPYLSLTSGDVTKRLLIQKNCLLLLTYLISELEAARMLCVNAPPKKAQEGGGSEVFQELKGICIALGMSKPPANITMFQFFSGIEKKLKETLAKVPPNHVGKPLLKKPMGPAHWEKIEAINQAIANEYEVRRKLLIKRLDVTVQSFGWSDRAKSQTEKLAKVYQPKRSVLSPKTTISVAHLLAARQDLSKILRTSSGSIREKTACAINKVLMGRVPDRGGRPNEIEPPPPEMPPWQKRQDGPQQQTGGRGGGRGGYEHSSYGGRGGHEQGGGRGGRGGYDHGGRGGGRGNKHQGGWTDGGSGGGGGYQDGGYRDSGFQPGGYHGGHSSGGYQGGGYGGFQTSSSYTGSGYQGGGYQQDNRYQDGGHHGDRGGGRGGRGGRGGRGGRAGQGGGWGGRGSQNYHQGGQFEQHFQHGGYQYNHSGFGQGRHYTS
Chain of UniProt Q9H4H8 (Q9H4H8 whole entry, looked up): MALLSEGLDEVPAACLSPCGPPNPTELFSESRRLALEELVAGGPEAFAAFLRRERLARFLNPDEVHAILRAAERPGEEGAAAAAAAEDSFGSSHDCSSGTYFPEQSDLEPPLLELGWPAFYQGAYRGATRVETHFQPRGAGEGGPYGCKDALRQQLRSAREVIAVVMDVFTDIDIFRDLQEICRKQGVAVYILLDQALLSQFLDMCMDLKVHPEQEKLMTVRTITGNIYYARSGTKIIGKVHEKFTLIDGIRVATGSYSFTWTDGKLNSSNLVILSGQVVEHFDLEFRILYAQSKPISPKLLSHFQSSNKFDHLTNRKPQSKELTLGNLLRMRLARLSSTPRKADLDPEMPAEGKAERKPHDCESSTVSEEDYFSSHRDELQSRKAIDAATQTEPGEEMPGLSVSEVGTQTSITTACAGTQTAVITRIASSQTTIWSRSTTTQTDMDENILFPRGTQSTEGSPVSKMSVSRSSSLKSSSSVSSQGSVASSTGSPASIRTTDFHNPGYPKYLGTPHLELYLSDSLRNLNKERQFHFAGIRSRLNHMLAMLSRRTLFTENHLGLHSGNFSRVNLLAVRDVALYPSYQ
Chain of UniProt Q9BQS8 (Q9BQS8 whole entry, looked up): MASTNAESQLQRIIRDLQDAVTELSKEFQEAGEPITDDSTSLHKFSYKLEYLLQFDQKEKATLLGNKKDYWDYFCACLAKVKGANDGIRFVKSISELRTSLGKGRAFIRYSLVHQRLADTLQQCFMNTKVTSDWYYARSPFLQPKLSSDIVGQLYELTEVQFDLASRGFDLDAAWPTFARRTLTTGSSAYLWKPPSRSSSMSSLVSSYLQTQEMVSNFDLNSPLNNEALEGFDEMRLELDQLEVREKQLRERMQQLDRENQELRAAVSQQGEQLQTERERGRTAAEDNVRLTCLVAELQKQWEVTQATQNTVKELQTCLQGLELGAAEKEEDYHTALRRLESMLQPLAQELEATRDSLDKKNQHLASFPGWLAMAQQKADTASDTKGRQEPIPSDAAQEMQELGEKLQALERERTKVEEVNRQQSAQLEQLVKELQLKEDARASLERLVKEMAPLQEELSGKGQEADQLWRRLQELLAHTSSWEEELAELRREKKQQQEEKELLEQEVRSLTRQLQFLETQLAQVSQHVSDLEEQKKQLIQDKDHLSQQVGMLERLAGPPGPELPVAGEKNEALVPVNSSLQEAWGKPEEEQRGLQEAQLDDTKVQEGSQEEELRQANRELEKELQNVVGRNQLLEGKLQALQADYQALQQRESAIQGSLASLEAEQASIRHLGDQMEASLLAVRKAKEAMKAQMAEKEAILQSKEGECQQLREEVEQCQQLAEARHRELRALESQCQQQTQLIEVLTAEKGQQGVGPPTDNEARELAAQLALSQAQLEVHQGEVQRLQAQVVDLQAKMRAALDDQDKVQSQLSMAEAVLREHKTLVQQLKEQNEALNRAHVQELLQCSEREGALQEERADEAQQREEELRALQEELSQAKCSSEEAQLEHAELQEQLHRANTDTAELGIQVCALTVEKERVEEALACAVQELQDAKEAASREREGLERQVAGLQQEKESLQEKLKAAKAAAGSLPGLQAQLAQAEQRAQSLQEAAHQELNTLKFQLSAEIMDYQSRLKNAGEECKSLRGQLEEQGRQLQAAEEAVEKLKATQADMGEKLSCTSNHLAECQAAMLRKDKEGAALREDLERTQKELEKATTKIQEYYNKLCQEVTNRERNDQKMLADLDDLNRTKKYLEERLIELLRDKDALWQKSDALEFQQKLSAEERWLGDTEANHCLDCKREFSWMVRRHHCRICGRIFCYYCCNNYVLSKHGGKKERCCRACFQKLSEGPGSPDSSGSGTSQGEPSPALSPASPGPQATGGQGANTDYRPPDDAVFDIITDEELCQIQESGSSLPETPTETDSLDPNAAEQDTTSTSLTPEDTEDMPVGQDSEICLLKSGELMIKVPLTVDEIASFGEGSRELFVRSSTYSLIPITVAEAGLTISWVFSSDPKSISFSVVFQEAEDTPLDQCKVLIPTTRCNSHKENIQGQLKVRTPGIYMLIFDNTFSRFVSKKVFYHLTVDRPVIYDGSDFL
Chain of UniProt O43768 (O43768 whole entry, looked up): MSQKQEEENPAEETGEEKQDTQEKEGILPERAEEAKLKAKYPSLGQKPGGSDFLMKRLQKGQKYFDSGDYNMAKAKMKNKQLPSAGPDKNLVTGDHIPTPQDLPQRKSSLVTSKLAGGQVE
Chain of UniProt P11413 (P11413 whole entry, looked up): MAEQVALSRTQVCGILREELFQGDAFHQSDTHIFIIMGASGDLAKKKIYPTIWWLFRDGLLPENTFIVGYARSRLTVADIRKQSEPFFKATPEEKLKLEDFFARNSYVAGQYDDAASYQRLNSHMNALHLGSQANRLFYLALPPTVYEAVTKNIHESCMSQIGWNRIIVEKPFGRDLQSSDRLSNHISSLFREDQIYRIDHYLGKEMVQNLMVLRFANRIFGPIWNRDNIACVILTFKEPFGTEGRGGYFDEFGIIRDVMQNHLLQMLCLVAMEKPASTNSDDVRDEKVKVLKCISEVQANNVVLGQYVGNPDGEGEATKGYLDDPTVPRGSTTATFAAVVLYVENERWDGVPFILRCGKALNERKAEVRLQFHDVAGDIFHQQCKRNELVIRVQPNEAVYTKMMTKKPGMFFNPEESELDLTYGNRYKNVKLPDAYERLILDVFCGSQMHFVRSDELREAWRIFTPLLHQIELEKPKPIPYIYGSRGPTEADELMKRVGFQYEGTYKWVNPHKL
Chain of UniProt Q9NSD9 (Q9NSD9 whole entry, looked up): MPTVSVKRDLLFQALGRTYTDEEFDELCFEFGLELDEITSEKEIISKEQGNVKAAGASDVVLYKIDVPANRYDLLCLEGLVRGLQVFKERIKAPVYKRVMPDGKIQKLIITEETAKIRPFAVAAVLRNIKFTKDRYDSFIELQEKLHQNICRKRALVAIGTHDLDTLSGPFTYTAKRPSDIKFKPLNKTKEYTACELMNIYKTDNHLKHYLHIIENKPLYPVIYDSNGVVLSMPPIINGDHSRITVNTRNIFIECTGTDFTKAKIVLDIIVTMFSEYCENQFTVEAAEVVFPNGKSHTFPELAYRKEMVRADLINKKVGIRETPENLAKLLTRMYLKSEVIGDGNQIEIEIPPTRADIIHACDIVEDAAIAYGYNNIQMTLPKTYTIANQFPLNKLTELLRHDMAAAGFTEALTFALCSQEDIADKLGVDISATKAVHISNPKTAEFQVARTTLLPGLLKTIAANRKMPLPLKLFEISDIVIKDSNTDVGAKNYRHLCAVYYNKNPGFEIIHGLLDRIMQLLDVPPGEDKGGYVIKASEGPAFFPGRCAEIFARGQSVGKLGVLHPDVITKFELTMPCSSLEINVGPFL
Chain of UniProt Q9UBQ6 (Q9UBQ6 whole entry, looked up): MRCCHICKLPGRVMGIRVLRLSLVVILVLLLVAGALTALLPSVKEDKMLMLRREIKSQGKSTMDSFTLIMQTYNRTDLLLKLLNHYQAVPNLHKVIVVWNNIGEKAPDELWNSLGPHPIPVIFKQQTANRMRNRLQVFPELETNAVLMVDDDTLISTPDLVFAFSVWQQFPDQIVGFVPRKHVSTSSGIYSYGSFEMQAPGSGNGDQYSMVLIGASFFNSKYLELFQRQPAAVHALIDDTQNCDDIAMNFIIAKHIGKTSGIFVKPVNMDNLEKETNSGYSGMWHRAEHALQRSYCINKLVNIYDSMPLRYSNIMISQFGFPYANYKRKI
Chain of UniProt Q13011 (Q13011 whole entry, looked up): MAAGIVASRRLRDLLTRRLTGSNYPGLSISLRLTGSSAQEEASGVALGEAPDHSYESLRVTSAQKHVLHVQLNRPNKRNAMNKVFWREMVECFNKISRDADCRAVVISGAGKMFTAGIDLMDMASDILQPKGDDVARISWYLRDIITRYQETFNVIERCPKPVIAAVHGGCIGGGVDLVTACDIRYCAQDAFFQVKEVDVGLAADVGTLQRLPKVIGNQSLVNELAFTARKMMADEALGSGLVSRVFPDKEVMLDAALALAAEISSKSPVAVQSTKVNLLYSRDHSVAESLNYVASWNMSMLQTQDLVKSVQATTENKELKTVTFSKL
Chain of UniProt Q9Y5Q0 (Q9Y5Q0 whole entry, looked up): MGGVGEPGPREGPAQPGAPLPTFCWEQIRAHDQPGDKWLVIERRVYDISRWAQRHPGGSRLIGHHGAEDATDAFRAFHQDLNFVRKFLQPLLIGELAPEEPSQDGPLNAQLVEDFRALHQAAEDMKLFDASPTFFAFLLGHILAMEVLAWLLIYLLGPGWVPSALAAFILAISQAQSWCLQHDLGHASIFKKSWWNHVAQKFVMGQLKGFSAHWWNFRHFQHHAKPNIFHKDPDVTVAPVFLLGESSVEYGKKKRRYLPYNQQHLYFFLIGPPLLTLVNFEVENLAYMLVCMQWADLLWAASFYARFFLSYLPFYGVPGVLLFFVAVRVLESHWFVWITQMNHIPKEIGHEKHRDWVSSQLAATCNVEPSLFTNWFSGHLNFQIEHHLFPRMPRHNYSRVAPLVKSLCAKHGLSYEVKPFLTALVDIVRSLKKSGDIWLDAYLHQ

Target	log2 fold change (alvocidib)	log2 fold change (Tubastatin A)	log2 fold change [1]	log2 fold change (defactinib)	log2 fold change [2]	log2 fold change (encorafenib)	log2 fold change [3]	log2 fold change (alisertib)	log2 fold change [4]	log2 fold change (gefitinib)	log2 fold change (lapatinib)	log2 fold change (pictilisib)	log2 fold change (crizotinib)	log2 fold change [5]	log2 fold change (duvelisib)	log2 fold change (gandotinib)	log2 fold change (tozasertib)	log2 fold change (doramapimod)	log2 fold change (bafetinib)	log2 fold change [6]
FAM98A (UniProt Q8NCA5)	0.042	-0.04	0.028	0.01	0.086	-0.004	0.025	-0.028	-0.014	0.037	0.001	-0.024	0.007	0.074	-0.024	-0.059	0.023	-0.015	0.012	0
ENO1, A0A2R8YEM5	-0.256	0.104	0.021	0.043	0.002	0.031	-0.035	0.006	-0.001	0.035	-0.016	-0.037	0.017	-0.469 (active)	0	0.185	0.001	-0.006	0.036	0.244 (active)
FYCO1 isoform 4 (UniProt Q9BQS8)	-0.052	0	-0.001	-0.002	-0.006	0.033	0.024	0.018	0.018	0.016	-0.005	-0.018	-0.018	-0.114	0.036	0.229	0.021	-0.009	-0.019	0.176
EXTL2 (UniProt Q9UBQ6)	-0.016	0	0.009	0.037	0.104	0.168	-0.048	-0.021	-0.005	-0.111	-0.071	-0.282	0.032	-0.138	-0.001	0.106	0.028	0.058	-0.02	-0.006
G6PD isoform 2 (UniProt P11413)	0.029	-0.068	0.013	0.031	0.009	-0.025	0.145	0.021	-0.017	-0.023	0.018	-0.022	-0.03	0.094	-0.023	-0.063	-0.003	-0.015	0.037	-0.035
FKBP8 isoform 2 (UniProt Q14318)	0.004	-0.123	0.02	0.024	-0.018	0.009	0.112	0.027	0.001	0.01	-0.041	-0.036	-0.12	-0.035	0.044	-0.021	-0.024	0.064	-0.07	0.013
FNTB (UniProt P49356)	-0.003	0.048	-0.019	0.026	-0.056	-0.046	0.131	-0.034	-0.007	-0.031	0.027	-0.052	0.032	-0.047	0.143	0.055	-0.069	-0.053	-0.013	0.015
FADS3 (UniProt Q9Y5Q0)	-0.051	0.1	-0.047	0.198	-0.08	0.097	0.096	0	0	0.063	0.13	-0.014	-0.065	-0.322	-0.09	0	0.079	-0.001	-0.131	-0.309
FARSB (UniProt Q9NSD9)	0.003	-0.056	-0.012	-0.014	-0.012	-0.029	0.067	0.002	0.005	-0.013	0.003	-0.014	-0.033	0.007	0.021	-0.053	-0.014	0.033	-0.005	-0.001
FAM83D (UniProt Q9H4H8)	-0.009	-0.044	0.005	-0.007	0.022	0.026	0.017	0.015	0.062	0.009	-0.01	-0.024	-0.026	-0.021	-0.002	-0.018	-0.038	0.009	-0.116	0.031
FAM114A2 (UniProt Q9NRY5)	0.021	0.134	0	0.032	0.037	0.219	0.027	0.127	0.118	0.073	0.106	-0.013	0.013	-0.023	0.011	0.449 (active)	-0.108	-0.011	-0.121	0.196
FHOD1 (UniProt Q9Y613)	-0.034	-0.129	0.014	0.033	0.006	0.021	0.028	0.011	0.002	-0.013	-0.018	-0.011	-0.014	0.017	-0.023	-0.141	0.008	0.045	-0.063	0.035
EXOC3 (UniProt O60645)	0.011	-0.063	0.009	0.031	-0.037	0.001	0.07	0.032	-0.023	-0.001	-0.037	-0.033	-0.133	0.016	-0.039	-0.098	0.019	0.041	-0.094	0.019
ENSA isoform 3 (UniProt O43768)	0.015	-0.038	-0.012	0.03	-0.027	-0.024	-0.053	-0.014	0.001	0.001	0.021	0.02	0.058	0.103	0.049	-0.042	-0.027	-0.068	0.058	-0.103
GAMT (UniProt Q14353)	0.025	-0.059	0.055	0.068	0.038	-0.028	0.039	0.018	-0.021	-0.035	0.02	-0.028	0	0.02	0.082	0.002	-0.02	0.09	0.062	-0.046
ECH1 (UniProt Q13011)	0.017	0.309 (active)	-0.028	0.004	-0.004	-0.033	-0.024	-0.01	0.047	-0.001	-0.035	-0.008	-0.03	-0.089	0.016	0.005	0.178	-0.008	0.091	0.028
